# Measurements reported in PubChem BioAssay (NCATS).
# Records with an inconclusive call do not appear. Activity calls are given as the source filed them. Calls come from the whole dose curve; as a rule, active = well fitted inhibition curve with a large enough effect; inconclusive = small, poorly fitted or top-dose-only effect; inactive = flat fitted curve, though single readings scatter.
# Test system: NIH3T3
# Experiment: qHTS assay to identify novel small-molecules to repurpose for Merkel cell carcinoma treatment (AID 1296009); note: nearly all actives have a fitted effect of over 60% in size
# Conditions: MCC and control cell lines, CellTiter-Glo viability, 72 h; at 44.8 µM (top of the series) unless noted
# From the text: MCC is a rare and aggressive neuroendocrine skin cancer with limited treatment options. Approximately 80% of MCCs have the Merkel cell polyomavirus (MCPyV) DNA integrated into the host genome (virus-positive: VP-MCC) and viral oncogenes drive oncogenesis. The remaining MCCs are virus-negative (VN-MCC) and are caused by UV mutagenesis. To identify novel treatments for VP-MCC and/or VN-MCC we screened three VP-MCC cell lines (WAGA, MKL-1, MKL-2), three VN-MCC cell lines (MCC-13, MCC-26, UISO), and four immortalized, non-transformed control cell lines (HaCaT, HEK293T, CRL7250, NIH-3T3) against ~2,400 compounds in the NCGC Pharmaceutical Collection (NPC) and ~1,900 compounds in the Mechanism Interrogation PlatE (MiPE). Using cell viability as a readout (CellTiter-Glo assay) we found both overlapping and distinct drugs that can be repurposed for the treatment of VP-MCC and VN-MCC.
# A high-throughput screen was conducted in 1536-well white flat bottom plates (Corning) on a Kalypsys robotic system. Cell lines WAGA, MKL-1, MKL-2, MCC-13, MCC-26, UISO, HaCaT, HEK293T, CRL7250, and NIH-3T3 were screened against 2 small molecule annotated drug libraries NPC and MIPE in dose response (8 and 11 pt. respectively) measuring cell viability after 72 hours of incubation. […] A 1,536 pintool (Kalypsys) was used to transfer 23 nL of compound in DMSO to the 1,536-well assay plates. After 72 hr incubation at 37 degree celsius, 2.5 uL of CellTiter-Glo (Promega) was dispensed into each well using a BiorapTR. Plates were incubated at room temperature for 10 min, transferred to a ViewLux (PerkinElmer) and the luminescence was recorded using an exposure time of 2 seconds. Relative luminescence units (RLUs) were normalized to in-plate controls (no cells as a positive (cytotoxicity) control, DMSO as negative control) and the normalized data was processed using NCATS in-house software.
row,SMILES,outcome
1,CC[C@H]1OC(=O)C[C@@H](O)[C@H](C)[C@@H](O[C@@H]2O[C@H](C)[C@@H](O)[C@H](N(C)C)[C@H]2O)[C@@H](CCN2C[C@H](C)C[C@H](C)C2)C[C@@H](C)C(=O)/C=C/C(C)=C/[C@@H]1CO[C@@H]1O[C@H](C)[C@@H](O)[C@@H](OC)[C@H]1OC,inactive
2,CC1(CO)CC[C@]2(C(=O)O[C@@H]3O[C@H](CO)[C@@H](O)[C@H](O)[C@H]3O)CC[C@]3(C)C(=CCC4[C@@]5(C)CC[C@H](O[C@@H]6O[C@H](C(=O)O)[C@@H](O)[C@H](O)[C@H]6O)C(C)(C)C5CC[C@]43C)C2C1 (stereo not given in full),inactive [at 9.27 µM]
3,COC1C=C([C@@H]2CC=C3[C@@]4(C)C(CC[C@]32C)[C@@]2(C)C=CC(=O)C(C)(C)C2C[C@H]4OC(C)=O)C(=O)O1 (stereo not given in full),inactive [at 17.4 µM]
4,CC(=O)OC1C(O)CC(O[C@@H]2O[C@H](CO)[C@@H](O)[C@H](O)[C@H]2O)C2CCC3C(=O)OC(c4ccoc4)CC3(C)C21 (stereo not given in full),inactive [at 17.4 µM]
5,COc1ccc2c(c1O)OC[C@H]1c3ccc(O)cc3O[C@@H]21,inactive
6,COc1ccc2c(c1)O[C@H](O[C@@H]1O[C@H](CO)[C@@H](O)[C@H](O)[C@H]1O)C(=O)N2,inactive
7,C/C=C/C1=CC2=CC(=O)C(C)(O)C(OC(=O)c3c(C)cc(O)cc3O)C2CO1 (stereo not given),inactive
8,C=C[C@H]1[C@H](O[C@@H]2O[C@H](CO)[C@@H](O)[C@H](O)[C@H]2O)OC=C2C(=O)OCC[C@]21O,inactive
9,CC1OC(O[C@H]2[C@@H](O)C[C@@]3(C)C([C@H](O)C[C@]4(C)C3CC=C3C5CC(C)(C)CC[C@]5(C(=O)OC5OC(CO)C(O)C(O)C5OC5OCC(OC6OCC(OC7OCC(O)C(O)C7O)C(O)C6O)C(OC6OCC(O)(CO)C6O)C5O)CC[C@]34C)[C@]2(C)CO)C(O)C(O)C1O (stereo not given in full),inactive [at 9.27 µM]
10,C=C(C)[C@@H](C)[C@H]1O[C@]23C[C@]4(CO2)C(CCC2[C@@]5(C)CC[C@H](O[C@@H]6OC[C@H](O)[C@H](O[C@@H]7O[C@H](CO)[C@@H](O)[C@H](O)[C@H]7O)[C@H]6O[C@@H]6O[C@@H](CO)[C@H](O)[C@H]6O)C(C)(C)C5CC[C@]24C)C3[C@@](C)(O)[C@@H]1OC(C)=O (stereo not given in full),inactive [at 9.27 µM]
11,COc1c2c(c(C)c3c1C(=O)OC3)OC1(C)CC(O)C3(O)C(C)(C)OC(=O)CCC3(C)C1C2 (stereo not given),inactive [at 17.4 µM]
12,C=Cc1cc(O)cc2nc(-c3ccc(O)c(F)c3)oc12,inactive
13,C=C[C@H]1[C@H](O[C@@H]2O[C@H](CO[C@@H]3OC[C@](O)(CO)[C@H]3O)[C@@H](O)[C@H](O)[C@H]2O)OC=C2C(=O)OCC[C@H]21,inactive [at 17.4 µM]
14,C[C@@H]1CC[C@]2(C(=O)O)CC[C@]3(C(=O)O)C(=CCC4[C@@]5(C)CC[C@H](O[C@@H]6O[C@@H](C)[C@H](O[C@@H]7O[C@H](CO)[C@@H](O)[C@H](O)[C@H]7O)[C@@H](O)[C@H]6O)C(C)(C)C5CC[C@]43C)C2[C@H]1C (stereo not given in full),inactive [at 17.4 µM]
15,COC(=O)c1ccc(O[C@@H]2O[C@H](CO)[C@@H](O)[C@H](O)[C@H]2O)c(OC)c1,inactive
16,O=C1N(CC2CCCCN2)CCN1c1ccccc1 (stereo not given),inactive
17,COc1cc(/C=C/CO)ccc1O[C@@H]1O[C@H](CO)[C@@H](O)[C@H](O)[C@H]1O,inactive
18,OC[C@H]1O[C@@H](Oc2cc(O)cc(/C=C/c3ccc(O)cc3)c2)[C@H](O)[C@@H](O)[C@@H]1O,inactive
19,C=C1CC[C@@H]2[C@](C)(CC[C@H](O)[C@@]2(C)CCC=C(C)C)[C@@H]1Cc1c[nH]c2ccccc12,inactive [at 17.4 µM]
20,CC1(C(=O)O)CCCC2(C)C1CCC13CC(CCC21)C1(CO)OC31 (stereo not given),inactive

row,SMILES,outcome
1,Cc1coc2c1CC1OC1(C)CCC1OC1(C)C2 (stereo not given),inactive
2,NC(=O)c1ccc(OCC2NC(=O)C3CCCN3C2=O)cc1 (stereo not given),inactive
3,CC(C)CC1(C(=O)OCc2ccc(O[C@@H]3O[C@H](CO)[C@@H](O)[C@H](O)[C@H]3O)cc2)CC(=O)OC(C(=O)O)CC(=O)OCC2OC(O1)C(OC(=O)/C=C/c1ccc(O)cc1)C(O)C2O (stereo not given in full),inactive [at 9.27 µM]
4,Cc1cc(C)c(S(=O)(=O)N(Cc2ccc(-c3cccc(S(C)(=O)=O)c3)cc2)Cc2ccc(C(F)(F)F)o2)c(C)c1,inactive
5,Cn1c(=O)cc(N2CCCC(N)C2)n(Cc2ccccc2C#N)c1=O (stereo not given),inactive
6,CC1(CCC(=O)O)C(=O)C=CC23CC4CC(OC4(C)C2O)C13 (stereo not given),inactive
7,C=C1CC[C@@H]2[C@](C)(CO[C@@H]3O[C@H](CO)[C@@H](O)[C@H](O)[C@H]3O)CCC[C@@]2(C)[C@@H]1CCC1=CCOC1=O,inactive [at 17.4 µM]
8,C[C@H]1[C@H](C)CC[C@]2(C(=O)O)CC[C@]3(C(=O)O)C(=CCC4[C@@]5(C)CC[C@H](O[C@@H]6O[C@H](C)[C@@H](O)[C@H](O)[C@H]6O)C(C)(C)C5CC[C@]43C)[C@H]12 (stereo not given in full),inactive [at 17.4 µM]
9,CC(=O)N(O)CCCCCN1C(=O)CCC1=O,inactive
10,COc1ccccc1[C@@H]1C2=C(CC(C)(C)CC2=O)Nc2n[nH]c(C(F)(F)F)c21,inactive
11,NCc1c[nH]c(=S)n1C1CCc2c(F)cc(F)cc2C1 (stereo not given),inactive
12,CC(C)C1=CCC(C)(O)C(OC2OC(CO)C(O)C(O)C2O)C1 (stereo not given),inactive
13,COc1ccc([C@H]2Cc3cccc(O)c3C(=O)O2)cc1,inactive
14,CC1=CC2(O)/C=C/C(C)(O)CC(O)/C=C/C(=O)OC23C(=O)NC(CC(C)C)C3C1C (stereo not given),inactive [at 17.4 µM]
15,C=C1C[C@@]23CC[C@@H]4[C@](C)(C(=O)O)CCC[C@@]4(C)C2=CC[C@H]1C3,inactive
16,C=C1CCC[C@]2(C)C[C@]3(O)OC(=O)C(C)=C3C[C@@H]12,inactive
17,C[C@@H]1C[C@H](O[C@@H]2O[C@H](CO[C@@H]3OC[C@](O)(CO)[C@H]3O)[C@@H](O)[C@H](O)[C@H]2O)CC(C)(C)[C@H]1/C=C/[C@@H](C)O,inactive [at 17.4 µM]
18,O=C(/C=C/c1ccc(O)cc1)OC[C@H]1O[C@@H](OC(=O)/C=C/c2ccccc2)[C@H](O)[C@@H](O)[C@@H]1O,inactive [at 17.4 µM]
19,CC(=O)O[C@H]1[C@H](C)[C@@H](O)[C@H]2[C@@H]1C=C(C(=O)O)[C@H]1C[C@@H]3[C@H]([C@H]21)[C@H]1C(=O)O[C@@H]2CC[C@@]3(C)O[C@]1(O)[C@@H]2C,inactive [at 17.4 µM]
20,C[C@@H](Nc1cc(NS(=O)(=O)N2CCC2)nc(SCc2cccc(F)c2F)n1)[C@@H](O)CO,inactive
